Source: the supplement of paper PMC10849652
Targets with a hit are over-represented here; the source holds about 7,900 in all. About 0.6% of all pairs of compound and target were hits.

What was measured:
Experiment in all cases: log2 fold change, soluble protein after heating vs DMSO (PISA); higher = thermal stabilisation; K562 cells, 10 uM, 30 min; active = over 0.2 and 3.5 SD of the protein, either way, in both replicates (recomputed)
[1] = compound: C1=CC=C(C=C1)[C@H](COC2=CC3=C(C=C2)NC(=O)N3)NC(=O)C4=CC=CN(C4=O)CC5=CC(=C(C=C5)F)F
Outline: (§1)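 K562 cells at 2×10^6 cells/mL were given 10 μM compound for 30 min. Aliquots then went through 3 min of heating across 48°C-58°C, were pooled, and were extracted in PBS with 0.5% NP-40 at 4°C, and the supernatant after 21,000xg for 90 min was quantified by TMTpro 16plex LC-MS/MS with channel sums equalised. Thermal stability relative to control samples, from duplicates, is given as log2 fold change.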

[2] = compound: CC1=C(SC2=C1C(=N[C@H](C3=NN=C(N32)C)CC(=O)N)C4=CC=C(C=C4)Cl)C
Outline: as §1

[3] = compound: CC1=C2C(=CC=C1)N=C(N(C2=O)C3=CC=CC=C3C)CN4C=NC5=C(N=CN=C54)N
Outline: as §1

[4] = compound: Cc1sc2c(c1C)C(c1ccc(Cl)cc1)=N[C@@H](CC(=O)OC(C)(C)C)c1nnc(C)n1-2
Outline: as §1

[5] = compound: c1ccc([C@@H]2C[C@H]2NC2CCNCC2)cc1
Outline: as §1

Measured: log2 fold change

PATL1 (UniProt Q86TB9)
UniProt Q86TB9, sequence (Q86TB9 whole entry, looked up): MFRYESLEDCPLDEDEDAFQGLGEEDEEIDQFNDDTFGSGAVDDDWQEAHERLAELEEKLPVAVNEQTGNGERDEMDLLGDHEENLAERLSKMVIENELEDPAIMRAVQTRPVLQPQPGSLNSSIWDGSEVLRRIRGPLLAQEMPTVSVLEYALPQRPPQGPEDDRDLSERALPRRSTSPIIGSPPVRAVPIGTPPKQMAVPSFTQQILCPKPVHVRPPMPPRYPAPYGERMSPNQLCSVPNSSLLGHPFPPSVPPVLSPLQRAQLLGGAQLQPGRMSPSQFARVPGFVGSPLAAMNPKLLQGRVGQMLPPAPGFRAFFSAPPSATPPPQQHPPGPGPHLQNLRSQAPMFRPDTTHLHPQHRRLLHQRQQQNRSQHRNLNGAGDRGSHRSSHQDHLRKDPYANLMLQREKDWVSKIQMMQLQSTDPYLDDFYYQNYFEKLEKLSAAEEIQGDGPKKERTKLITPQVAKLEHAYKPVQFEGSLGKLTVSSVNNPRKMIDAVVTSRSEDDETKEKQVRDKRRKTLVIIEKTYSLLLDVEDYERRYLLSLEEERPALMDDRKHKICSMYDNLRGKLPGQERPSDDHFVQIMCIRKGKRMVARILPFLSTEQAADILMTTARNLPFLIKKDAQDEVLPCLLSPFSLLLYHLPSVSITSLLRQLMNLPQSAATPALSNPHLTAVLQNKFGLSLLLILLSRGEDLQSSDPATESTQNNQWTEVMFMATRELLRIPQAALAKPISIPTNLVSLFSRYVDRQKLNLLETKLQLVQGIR
inactive: [1] -0.019 | [2] -0.004 | [3] 0.095 | [4] 0 | [5] -0.021

PRKAA1 isoform 2 (UniProt Q13131)
UniProt Q13131, sequence (Q13131 whole entry, looked up): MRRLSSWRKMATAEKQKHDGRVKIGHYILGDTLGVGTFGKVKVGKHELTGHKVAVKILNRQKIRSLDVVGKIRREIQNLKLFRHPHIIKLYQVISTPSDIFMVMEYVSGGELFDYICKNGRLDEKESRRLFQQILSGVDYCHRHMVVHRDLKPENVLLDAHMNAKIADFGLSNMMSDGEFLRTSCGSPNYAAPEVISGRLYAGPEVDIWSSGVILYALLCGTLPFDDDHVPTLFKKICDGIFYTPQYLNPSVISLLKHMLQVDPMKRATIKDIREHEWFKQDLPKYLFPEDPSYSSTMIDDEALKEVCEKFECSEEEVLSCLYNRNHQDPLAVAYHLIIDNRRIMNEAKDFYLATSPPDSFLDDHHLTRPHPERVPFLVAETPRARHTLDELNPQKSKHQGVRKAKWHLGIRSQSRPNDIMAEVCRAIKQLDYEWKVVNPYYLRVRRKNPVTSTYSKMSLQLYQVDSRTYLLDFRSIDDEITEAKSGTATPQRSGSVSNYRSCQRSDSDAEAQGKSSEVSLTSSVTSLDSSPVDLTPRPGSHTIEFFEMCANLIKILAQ
inactive: [1] 0.001 | [2] 0.085 | [3] 0.024 | [4] 0.004 | [5] 0.019

PSMD11 (UniProt O00231)
UniProt O00231, sequence (O00231 whole entry, looked up): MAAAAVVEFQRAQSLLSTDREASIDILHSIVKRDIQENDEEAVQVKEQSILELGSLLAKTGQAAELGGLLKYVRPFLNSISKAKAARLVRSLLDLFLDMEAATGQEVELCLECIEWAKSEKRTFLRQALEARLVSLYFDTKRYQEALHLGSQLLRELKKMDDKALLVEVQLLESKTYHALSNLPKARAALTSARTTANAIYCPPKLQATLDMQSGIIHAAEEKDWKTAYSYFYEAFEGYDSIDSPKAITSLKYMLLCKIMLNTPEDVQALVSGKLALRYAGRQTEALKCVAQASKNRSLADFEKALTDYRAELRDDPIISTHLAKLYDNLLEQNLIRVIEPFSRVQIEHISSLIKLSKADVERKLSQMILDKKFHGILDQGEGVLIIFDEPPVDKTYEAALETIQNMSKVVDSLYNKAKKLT
inactive: [1] 0.043 | [2] -0.049 | [3] -0.053 | [4] -0.017 | [5] 0

PHF5A (UniProt Q7RTV0)
UniProt Q7RTV0, sequence (Q7RTV0 whole entry, looked up): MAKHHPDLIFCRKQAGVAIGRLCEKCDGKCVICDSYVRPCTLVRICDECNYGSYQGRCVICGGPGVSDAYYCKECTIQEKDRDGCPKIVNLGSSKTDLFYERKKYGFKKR
inactive: [1] 0.048 | [2] -0.024 | [3] 0.018 | [4] 0.002 | [5] 0.018

PGGT1B (UniProt P53609)
UniProt P53609, sequence (P53609 whole entry, looked up): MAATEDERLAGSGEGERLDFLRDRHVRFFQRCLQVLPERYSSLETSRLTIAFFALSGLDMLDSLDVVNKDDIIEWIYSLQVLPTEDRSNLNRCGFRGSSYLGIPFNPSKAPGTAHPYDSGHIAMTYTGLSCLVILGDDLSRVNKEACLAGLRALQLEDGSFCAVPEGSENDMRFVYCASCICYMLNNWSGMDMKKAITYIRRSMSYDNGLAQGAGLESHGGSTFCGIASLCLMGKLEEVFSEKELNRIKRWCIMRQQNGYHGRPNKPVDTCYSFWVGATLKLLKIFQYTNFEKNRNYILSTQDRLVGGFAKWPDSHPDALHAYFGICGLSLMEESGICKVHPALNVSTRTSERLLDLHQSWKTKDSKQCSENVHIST
inactive: [1] 0.025 | [2] 0.066 | [3] 0.051 | [4] -0.018 | [5] -0.004

PPP1CA (UniProt P62136)
UniProt P62136, sequence (P62136 whole entry, looked up): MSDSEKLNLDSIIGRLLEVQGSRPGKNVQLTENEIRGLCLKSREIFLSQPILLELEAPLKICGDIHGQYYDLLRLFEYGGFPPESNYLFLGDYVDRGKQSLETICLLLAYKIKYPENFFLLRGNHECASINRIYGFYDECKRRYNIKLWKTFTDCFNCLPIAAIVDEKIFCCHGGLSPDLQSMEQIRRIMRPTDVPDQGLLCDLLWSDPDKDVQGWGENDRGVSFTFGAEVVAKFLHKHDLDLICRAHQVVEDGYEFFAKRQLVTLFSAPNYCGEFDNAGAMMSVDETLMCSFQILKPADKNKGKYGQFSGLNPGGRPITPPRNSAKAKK
inactive: [1] 0.003 | [2] 0.022 | [3] 0.025 | [4] 0.016 | [5] 0.015
